Measurements from PubChem BioAssay (NCATS).
Records with an inconclusive call do not appear. The source made the active and inactive calls. Calls come from the whole dose curve; as a rule, active = well fitted curve in the direction sought with a large enough effect; inconclusive = small, poorly fitted or top-dose-only effect, or another doubt; inactive = no such curve, though single readings can be large; an effect the other way counts as inactive or inconclusive.

Tests used:
[1] = Cell Viability - LYMP2-003 (AID 965);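 note: cells exposed to compounds for 24 h before reading; nearly all actives have a fitted effect of over 50% in size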
Summary of the method: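 Human lymphoblastoid LYMP2-003 cells, 2500/well, exposed to compounds for 24 h at 37 C in complete medium. Viability read as intracellular ATP by CellTiter-Glo luminescence; AC50 from Hill-equation fits of qHTS concentration-response data.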

[2] = Cell Viability - LYMP2-004 (AID 966); note: nearly all actives have a fitted effect of over 65% in size
Summary of the method: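 Luminescent ATP read-out (CellTiter-Glo, 30 min RT) after 24 hr compound exposure at 37 C; 2500 lymphoblastoid cells/well, complete medium. Decrease in ATP = cytotoxicity; AC50 from standard Hill model.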

[3] = Cell Viability - LYMP2-005 (AID 967); note: series mostly up to about 92 µM
Summary of the method: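 Human lymphoblastoid LYMP2-005 cells, 2,500 per well in complete medium, rested 5 h at 37C then compound-treated 24 h at 37C. Intracellular ATP read by CellTiter-Glo luminescence after 30 min at room temperature; AC50 from Hill-equation fits of concentration-response data.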

[4] = Cell Viability - LYMP2-009 (AID 968); note: series mostly up to about 92 µM; nearly all actives have a fitted effect of over 55% in size
[5] = Cell Viability - LYMP2-013 (AID 970); note: series mostly up to about 92 µM; nearly all actives have a fitted effect of over 55% in size
Summary of the method: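 CellTiter-Glo luminescence (cellular ATP) read after 30 min at RT. Cells: human lymphoblastoid line, 2500/well, 24 hr compound exposure at 37 C. Tetraoctylammonium bromide positive control; AC50 via standard Hill fit of qHTS titrations.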

[6] = Cell Viability - LYMP2-015 (AID 971); note: nearly all actives have a fitted effect of over 55% in size
Summary of the method: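 qHTS cytotoxicity: 2500 cells/well, 5 hr 37 C, compound 24 hr 37 C, CellTiter-Glo 30 min RT, luminescence. Loss of ATP = toxicity; AC50 via standard Hill fit.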

[7] = Cell Viability - LYMP2-017 (AID 972); note: series mostly up to about 92 µM; nearly all actives have a fitted effect of over 55% in size
Summary of the method: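 Luminescent ATP read-out (CellTiter-Glo, 30 min RT) reports viable cell number. Cells: human lymphoblastoid line, 2500 per well, 5 hr preincubation, 24 hr compound exposure at 37 C. AC50 is derived from qHTS concentration-response data using the standard Hill model.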

[8] = Cell Viability - LYMP2-019 (AID 973); note: nearly all actives have a fitted effect of over 55% in size
Summary of the method: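 qHTS, 1536-well; 2500 cells/well; 5 hr pre-incubation, 24 hr compound exposure, 37 C; CellTiter-Glo added, 30 min RT; luminescence read; AC50 via standard Hill equation.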

[9] = Cell Viability - LYMP2-021 (AID 974)
Summary of the method: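 ATP luminescence (CellTiter-Glo, 30 min RT) after 24 h compound exposure at 37 C; 2500 human lymphoblastoid cells/well, 5 h settle beforehand. Cytotoxicity = concentration-dependent ATP drop, AC50 by Hill fit.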

[10] = Cell Viability - LYMP2-023 (AID 975)
Summary of the method: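 CellTiter-Glo luminescence after 30 min at room temperature; decrease in intracellular ATP reflects toxicity. Cells: human lymphoblastoid line, 2500/well, 24 hr compound exposure at 37 C. AC50 fitted to standard Hill equation from concentration-response.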

[11] = Cell Viability - LYMP2-025 (AID 976); note: series mostly up to about 92 µM
Summary of the method: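 CellTiter-Glo luminescence (cellular ATP) after 24 h compound exposure at 37 C; LYMP2-025 human lymphoblastoid cells, 2500/well, complete medium. Tetraoctylammonium bromide positive control. AC50 by Hill equation fit of qHTS concentration-response.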

[12] = Cell Viability - LYMP2-002 (AID 977); note: series mostly up to about 92 µM
Summary of the method: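 In this qHTS viability screen, 2500 human lymphoblastoid cells per well receive compound for 24 hr at 37 C, and luciferase-based ATP luminescence gives the viability signal. Tetraoctylammonium bromide serves as positive control.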

[13] = Cell Viability - LYMP2-006 (AID 978); note: series mostly up to about 92 µM; nearly all actives have a fitted effect of over 60% in size
Summary of the method: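 Human lymphoblastoid cells (LYMP2-006), 2500/well in complete medium, were treated with compound for 24 hr at 37 C. Cellular ATP was read by CellTiter-Glo luminescence after 30 min, and AC50 values came from Hill-equation fits of concentration-response data.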

[14] = Cell Viability - LYMP2-007 (AID 979);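 note: cells exposed to compound for 24 h before reading; nearly all actives have a fitted effect of over 60% in size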
Summary of the method: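 qHTS cytotoxicity: 2500 cells/well, 5 hr 37 C settle, compound 24 hr 37 C, CellTiter-Glo 30 min RT, luminescence. Decrease in ATP = toxicity. AC50 by standard Hill equation; tetraoctylammonium bromide positive control.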

[15] = Cell Viability - LYMP2-008 (AID 980); note: nearly all actives have a fitted effect of over 60% in size
Summary of the method: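 Luminescent ATP read-out (CellTiter-Glo, 30 min RT) after 24 hr compound exposure at 37 C of human lymphoblastoid cells in complete medium. Decrease in ATP taken as cytotoxicity; AC50 derived by standard Hill fit of qHTS concentration-response data.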

[16] = Cell Viability - LYMP2-010 (AID 981); note: nearly all actives have a fitted effect of over 55% in size
Summary of the method: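 qHTS cytotoxicity, 1536-well: 2500 cells/well, 5 hr settle, 24 hr compound at 37 C, CellTiter-Glo 30 min RT, luminescence read. Decrease in ATP = toxicity; AC50 via standard Hill equation. Positive control tetraoctylammonium bromide.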

[17] = Cell Viability - LYMP2-012 (AID 982)
[18] = Cell Viability - LYMP2-014 (AID 983); note: series mostly up to about 92 µM; nearly all actives have a fitted effect of over 50% in size
Summary of the method: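 2500 cells/well, 5 hr 37 C; cpd 24 hr 37 C, complete medium; CellTiter-Glo 30 min RT, luminescence; ATP loss = toxicity; AC50 via Hill eqn; tetraoctylammonium bromide positive control.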

[19] = Cell Viability - LYMP2-016 (AID 984); note: nearly all actives have a fitted effect of over 55% in size
Summary of the method: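 Human lymphoblastoid LYMP2-016 cells, 2500 per well, treated with compounds for 24 h at 37 C. Viability read as intracellular ATP by CellTiter-Glo luminescence after 30 min at room temperature; AC50 from Hill fits of concentration-response.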

[20] = Cell Viability - LYMP2-018 (AID 985); note: nearly all actives have a fitted effect of over 50% in size
Summary of the method: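 2500 cells/well; 5 hr 37 C; cmpd 24 hr 37 C, complete medium; CellTiter-Glo 30 min RT; luminescence. Tetraoctylammonium bromide positive control. AC50 via Hill fit.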

Measured: outcome

CCC1(c2ccccc2)C(=O)NCNC1=O
inactive: all assays above

Cc1cn([C@H]2C=C[C@@H](CO)O2)c(=O)[nH]c1=O
inactive: all assays above

CC(C)NCC(O)c1ccc(O)c(O)c1 (stereo unspecified)
inactive: all assays above

Cc1cn([C@H]2C[C@H](N=[N+]=[N-])[C@@H](CO)O2)c(=O)[nH]c1=O
inactive: all assays above

NCCS(=O)(=O)O
inactive: all assays above

CC(COc1ccccc1)N(CCCl)Cc1ccccc1 (stereo unspecified)
inactive: [1] | [2] | [3]

Nc1ccn([C@H]2CC[C@@H](CO)O2)c(=O)n1
inactive: all assays above

CC(C)C(=O)Nc1ccc([N+](=O)[O-])c(C(F)(F)F)c1
not listed: [5] | [8]
inactive: all other assays above

N[C@@H](Cc1c[nH]c2ccc(O)cc12)C(=O)O
inactive: all assays above

Cn1c(=O)c2c(ncn2C)n(C)c1=O
inactive: all assays above

O=c1c(-c2ccc(O)cc2)coc2cc(O)cc(O)c12
not listed: [16]
inactive: all other assays above

COc1ccc2[nH]cc(CCNC(C)=O)c2c1
inactive: all assays above

NS(=O)(=O)c1cc2c(cc1Cl)NCNS2(=O)=O
inactive: all assays above

COc1ccc(CCN(C)CCCC(C#N)(c2ccc(OC)c(OC)c2)C(C)C)cc1OC (stereo unspecified)
inactive: [11]

Cn1c(=O)c2[nH]cnc2n(C)c1=O
not listed: [11]
inactive: all other assays above

COc1cc2c(c(OC)c1OC)-c1ccc(OC)c(=O)cc1[C@@H](NC(C)=O)CC2
inactive: [2] | [5] | [10] | [11]

Clc1ccc(C(c2ccccc2Cl)C(Cl)Cl)cc1 (stereo unspecified)
inactive: all assays above

COc1ccc2c(c1)c(CC(=O)O)c(C)n2C(=O)c1ccc(Cl)cc1
inactive: all assays above

O=c1[nH]cc(F)c(=O)[nH]1
not listed: [6] | [7] | [13] | [14] | [15] | [16] | [17] | [20]
inactive: all other assays above

Cc1ccc(-c2cc(C(F)(F)F)nn2-c2ccc(S(N)(=O)=O)cc2)cc1
inactive: all assays above

Nc1c2c(nc3ccccc13)CCCC2
inactive: all assays above
